Measurements: PubChem BioAssay

Assay: viability loss of caspase-8 NB7 cells with TRAIL – with/without TRAIL, luminescence panel, confirmation (AID 651596)
Conditions: NB7 neuroblastoma + caspase-8, without TRAIL, NB7 Caspase-8, without TRAIL, mean of runs, at 10 µM

Compound | activity
Cc1cc(C)c2sc(N(CCCN(C)C)C(=O)c3ccc(S(=O)(=O)N4CCc5ccccc5C4)cc3)nc2c1 | 93.8%
CN(C)c1ccc(-c2nc3ccccn3c2/N=C/c2ccc(Br)cc2)cc1 | 47%
COc1ccc(/C=C2/Sc3ccc(C(=O)NCCN4CCCCCC4)cc3NC2=O)cc1 | 94.7%
CN(C)CCCN(C(=O)/C=C/c1cccs1)c1nc2c(F)cccc2s1 | 93%
COC(=O)c1ccc2c(c1)C(C)(C)C(/C=C/c1ccc(O)cc1)=[N+]2C | 76.1%
Brc1ccc(-c2nnc3sc(CN4CCC5(CC4)OCCO5)cn23)cc1 | 61.4%
COc1ccccc1/C=C/C1(C(=O)NC2CCCC2)CC(=O)N1c1ccc(F)cc1 (stereo not given) | 98.1%
FC(F)(F)c1nnc(-c2ccccc2)nc1Sc1ccc(Cl)cc1 | 46.2%
CC1(C)N=C(N)N=C(N)N1c1cccc(C#N)c1 | 86.1%
O=C(Cn1c2ccccc2c(=O)c2ccccc21)N/N=C/c1cc([N+](=O)[O-])ccc1N1CCCCCC1 | 48%
C/C(=N\NC(=O)COc1ccc(C(C)(C)C)cc1)c1cc2ccccc2o1 | 84.2%
COc1ccc(C(=O)Nc2nc3ccccc3[nH]2)cc1 | 95.1%
CC(C)(C)OC(=O)NCc1ccc(CNC(=O)c2[nH]cnc2C(=O)Nc2ccccc2F)cc1 | 34.9%
Cc1occc1C(=O)O/N=C(\N)c1ccccc1 | 92.8%
CC(C)c1nnc(NC(=O)c2nc(S(=O)(=O)Cc3ccc(F)cc3)ncc2Cl)s1 | 41.8%
NC(=O)c1ccsc1NC(=O)c1ccc2c(c1)CCCC2 | 86.7%
O=C1CN(C(=O)Cn2ncc(Cl)c(Cl)c2=O)c2ccccc2N1 | 99.5%
CCN1CCN(CCCNC(=O)c2ccc3c(c2)NC(=O)/C(=C\c2cccc(C)c2)S3)CC1 | 89.2%
O=C(Nc1ncc(Cc2ccccc2)s1)c1cccs1 | 75%
COc1ccc2oc(C(=O)Nc3nc4ccccc4[nH]3)c(C)c2c1 | 85.3%

Compound | activity
Fc1cccc(C2NN=C(c3ccccc3)S2)c1 (stereo not given) | 58.5%
COc1ccc(/C=N/Nc2cc(C)nc(-n3nc(C)cc3C)n2)c(OC)c1 | 12.9%
O=C(Nc1nc2ccccc2[nH]1)c1ccccc1OC(F)F | 82.2%
CCCCC[C@@H](C)N1C[C@H](COCc2ccccc2)Oc2cc(N3CC[C@H](N(C)C)C3)ccc2S1(=O)=O | 45.6%
Cc1nn(-c2ccccc2)c(Cl)c1CN(C(=O)CCl)c1ccc(Cl)cc1 | 99.6%
O=C(Nc1nc2c(F)cc(F)cc2s1)c1ccccn1 | 64.5%
O=C(Nc1cccc(O)c1)c1cc(-c2ccccc2Cl)on1 | 78%
Cc1ccc(C(=O)N/N=C\c2ccc[nH]2)cc1[N+](=O)[O-] | 79.4%
COc1ccc(CCNc2cc(N3CCN(C(=O)c4ccccc4F)CC3)ccc2[N+](=O)[O-])cc1OC | 64.7%
COc1ccc(C2C(C(=O)N3CCN(c4ccccc4)CC3)c3ccccc3C(=O)N2C)cc1OC (stereo not given) | 64.5%
COC(=O)c1ccc(N/C=C/C(=O)c2ccccc2)cc1 | 80.2%
Cc1csc(N/N=C/c2ccccn2)n1 | 69.7%
CC(C)Sc1cc(Cl)nc(NC(=O)Nc2ccccc2)n1 | 99.7%
CC(C)CC(N)c1csc(NC(=O)c2cc(C(C)(C)C)nn2Cc2ccccc2)n1 (stereo not given) | 92.4%
Oc1ccc(-c2cn3cc(C(F)(F)F)ccc3n2)cc1 | 87.5%
Cc1ccc(C(=O)Nc2nc3c(s2)CCCC3)o1 | 69.2%
c1cc(-c2cc3cc(N4CCOCC4)ccc3o2)cs1 | 67.4%
Cc1ccc(NC2=Nc3ccccc3CS2)cc1 | 38%
CCS(=O)(=O)c1ncc(Cl)c(C(=O)Nc2ccc(C)cc2)n1 | 86.8%
COC(=O)c1cccc(NC(=O)c2cc3ccccc3o2)c1 | 58.6%
